WRN inhibitor: qHTS for Inhibitors of WRN Helicase | Bifunctional 3'-5' exonuclease/ATP-dependent helicase WRN (Homo sapiens), Q14191 | WRN helicase unwinding, fluorescent forked duplex, kinetic | Potency, µM (highest dose often 114 µM), for inactives: at the highest dose activity change, negative = inhibition, actives largely listed as inhibitors | hit rate 0.46% among 360,000 | AID 651768, 2012; also: potency is read from the fitted curve at half-maximal effect; % is scaled to controls: 0 for no effect and ±100 for the full control effect; nearly all actives have a fitted effect of over 55% in size
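Fluorescence dequenching readout, ex 525 nm/em 598 nm, kinetic mode: forked duplex DNA (100 nM final) with adjacent fluorophore and quencher unwound by WRN (20 nM final) with 2 mM ATP. Compound preincubation 15 min, room temperature.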
POLI inh: qHTS for Inhibitors of Polymerase Iota | DNA polymerase iota (Homo sapiens), Q9UNA4 | Pol iota fluorescent replication assay, 10 min | Potency, µM (series often up to 115 µM), for inactives: at the highest dose activity, negative = inhibition, hits mostly inhibitors | hit rate 1% among 390,000; also: potency is read from the fitted curve at half-maximal effect
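Pol iota at 10 nM preincubated 15 min with compounds at room temperature; reaction started with fluorescent substrate, 50 nM final. Fluorescence read kinetically at 0 and 10 min; buffer-only wells as negative control.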
Pol beta inh: qHTS Assay for Inhibitors of DNA Polymerase Beta | Pol beta primer extension/strand displacement, fluorescence kinetic | Potency, µM (top dose mostly 114 µM), without a hit: at the highest dose activity change, negative = inhibition, most hits filed as inhibitors | hit rate 1.3% among 340,000 | AID 485314, 2010; also: potency is read from the fitted curve at half-maximal effect; % is scaled to controls: 0 for no effect and ±100 for the full control effect
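10 nM enzyme + cpd, 15 min RT; start with substrate 50 nM final; read 0 min and after 10 min RT. Corrected, normalized data; 4-parameter Hill curve fit.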
PI5P4K alpha inh: qHTS for Inhibitors of phosphatidylinositol 5-phosphate 4-kinase (PI5P4K) | Phosphatidylinositol 5-phosphate 4-kinase type-2 alpha (Homo sapiens), P48426 | PI5P4Kalpha enzyme, ADP-Glo luminescence, 60 min; hits give low values | max response, % | hit rate 1.2% among 330,000 | AID 652105, 2013; active = max response of -50% or lower; inconclusive = between -30% and -50%; inactive = -30% or higher; also: value at the top dose of about 77 µM; % is scaled to controls: 0 for no effect and ±100 for the full control effect
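Compounds were pin-transferred onto PI5P4Kalpha and substrate in HEPES pH 7.4 buffer with EGTA, CHAPS and 5% DMSO. ATP (5 microM final) started the reaction, which ran 60 minutes at room temperature before ADP-Glo detection.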
POLK inh: qHTS for Inhibitors of Polymerase Kappa; purified Pol kappa, fluorescent DNA synthesis assay, 10 min; Potency, µM (titrated, usually from 107 µM), without a hit: at the highest dose activity, negative = inhibition, most hits filed as inhibitors; hit rate 0.53% among 400,000; also: potency is read from the fitted curve at half-maximal effect; % is scaled to controls: 0 for no effect and ±100 for the full control effect
Target sequence (Q9UBT6 whole entry, looked up): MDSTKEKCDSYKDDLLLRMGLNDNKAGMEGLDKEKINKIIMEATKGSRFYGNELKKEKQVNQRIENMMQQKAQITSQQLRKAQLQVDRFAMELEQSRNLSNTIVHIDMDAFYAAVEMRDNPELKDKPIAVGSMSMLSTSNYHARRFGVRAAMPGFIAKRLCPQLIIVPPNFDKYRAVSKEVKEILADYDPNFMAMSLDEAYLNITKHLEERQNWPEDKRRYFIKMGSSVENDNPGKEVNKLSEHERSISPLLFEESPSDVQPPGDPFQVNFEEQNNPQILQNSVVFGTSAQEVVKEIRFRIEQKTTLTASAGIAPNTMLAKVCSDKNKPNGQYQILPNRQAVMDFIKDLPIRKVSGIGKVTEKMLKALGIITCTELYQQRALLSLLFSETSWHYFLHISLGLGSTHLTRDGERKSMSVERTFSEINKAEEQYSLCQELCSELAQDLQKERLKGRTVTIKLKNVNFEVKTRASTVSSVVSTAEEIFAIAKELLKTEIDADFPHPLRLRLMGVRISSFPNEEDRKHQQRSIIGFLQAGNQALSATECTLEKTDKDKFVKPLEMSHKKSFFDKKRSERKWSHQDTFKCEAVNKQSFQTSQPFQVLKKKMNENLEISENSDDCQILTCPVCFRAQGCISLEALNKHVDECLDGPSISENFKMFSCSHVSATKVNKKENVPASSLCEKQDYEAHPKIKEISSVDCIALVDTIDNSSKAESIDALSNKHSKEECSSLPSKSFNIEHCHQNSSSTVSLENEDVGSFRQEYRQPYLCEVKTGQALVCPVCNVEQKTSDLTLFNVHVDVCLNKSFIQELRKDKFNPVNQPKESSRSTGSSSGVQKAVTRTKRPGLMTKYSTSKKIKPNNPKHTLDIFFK
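50 nM final substrate added after 15 min RT preincubation of 10 nM Pol kappa with compound; fluorescence read at 0 and 10 min.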
Pol eta inh: qHTS for Inhibitors of Polymerase Eta | recombinant Pol eta, fluorescent DNA replication assay | Potency, µM (highest dose often 114 µM), inactives show at the highest dose activity change, negative = inhibition, hits mostly inhibitors | hit rate 1.2% among 390,000 | AID 588591, 2011; also: potency is read from the fitted curve at half-maximal effect; % is scaled to controls: 0 for no effect and ±100 for the full control effect
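Pol eta (10 nM) was preincubated with compounds for 15 min at room temperature, after which fluorescent replication substrate (50 nM final) was added to start the reaction. Fluorescence was read kinetically at 0 and 10 min.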
Starred values were filed as active, the others as inactive; [ ] = remark or other dose. Only some compounds are listed: those with a hit (about 2.8% of all), similar ones and a draw of the others. Unless noted, calls follow the shape of the dose curve; as a rule, active = well fitted curve in the direction sought with a large enough effect; inconclusive = small, poorly fitted or top-dose-only effect, or another doubt; inactive = no such curve, though single readings can be large; an effect the other way counts as inactive or inconclusive.

What do the screens show for `CCCCCCNC(=O)N[C@@H](C(=O)NCCC[C@H]1CN2C(=NC[C@@H]2Cc2ccccc2)N1CCc1cccc(OC)c1)C(C)C`?
WRN inhibitor: -6.9%; POLI inh: 25.1µM*; Pol beta inh: 12.0%; PI5P4K alpha inh: -82.9*; POLK inh: -6.8%; Pol eta inh: -2.1%

How did CCOc1ccc(N(C)c2ccc(/C=C3/SC(=S)NC3=O)cc2)cc1 do in these assays?
WRN inhibitor: inconclusive; POLI inh: inconclusive; Pol beta inh: inconclusive; PI5P4K alpha inh: -55.2*; POLK inh: -38.9%; Pol eta inh: -25.5%

What do the screens show for `Cc1ccc(-n2sc3cc(F)ccc3c2=O)c(C)c1`?
WRN inhibitor: -7.0%; PI5P4K alpha inh: -87.2*; Pol eta inh: -12.6%

How did Nc1n[nH]c(=S)n1-c1ccc(Cl)cc1 do in these assays?
WRN inhibitor: 4.3%; POLI inh: -1.5%; Pol beta inh: -23.9%; PI5P4K alpha inh: -54.2*; POLK inh: 10.0%; Pol eta inh: 2.3%

How did Cn1cc(C2=C(c3cn(CCCSC(=N)N)c4ccccc34)C(=O)NC2=O)c2ccccc21 do in these assays?
POLI inh: 89.1µM*; POLK inh: 3.9%[60.1 µM]

How did CNS(=O)(=O)c1cccc(C(=O)OCC(=O)c2ccc(S(=O)(=O)N3CCCCC3)cc2)c1 do in these assays?
WRN inhibitor: -12.0%; POLI inh: -15.7%; PI5P4K alpha inh: -55.6*; POLK inh: -10.9%; Pol eta inh: -7.8%

Results for COCCCn1c(SCC(=O)OC2CCCCC2)nnc1-c1ccco1 ?
WRN inhibitor: 4.9%; POLI inh: 5.3%; Pol beta inh: 35.8%; POLK inh: -7.2%; Pol eta inh: -2.1%

Results for COc1ccc(CCC(C)N2CCC(Oc3ccc(C(=O)N4CCCC4)cc3)CC2)cc1 (centres undefined) ?
WRN inhibitor: 2.4%[11.6 µM]; POLI inh: 89.1µM*; Pol beta inh: -3.3%; PI5P4K alpha inh: 2.7; POLK inh: -3.3%; Pol eta inh: -13.3%

Results for CCCCN(CC)c1nc(N)c(C#N)c(CC#N)c1C#N ?
WRN inhibitor: -11.2%; POLI inh: 62.6%; Pol beta inh: -0.7%; PI5P4K alpha inh: -70.9*; POLK inh: -4.4%; Pol eta inh: -10.1%

Results for COc1cc(-c2csc(NC3CCCCC3)n2)cc(OC)c1OC ?
WRN inhibitor: -8.2%; POLI inh: inconclusive; Pol beta inh: 23.3%; PI5P4K alpha inh: 0.2; POLK inh: -7.5%; Pol eta inh: -12.5%

Results for C#CCOc1ccc(-c2nnc(Nc3cccc(C)c3)c3ccccc23)cc1 ?
POLI inh: inconclusive; Pol beta inh: 0.0%; POLK inh: 89.1µM*; Pol eta inh: -6.9%

How did COc1ccc(C(=O)COC(=O)CCn2c(C)csc2=O)c(OC)c1 do in these assays?
WRN inhibitor: -11.7%; PI5P4K alpha inh: -65.2*; Pol eta inh: inconclusive

Results for Cc1ccc(-c2cc(C(=O)N3CCOCC3)c3ccccc3n2)o1 ?
WRN inhibitor: 3.6%; POLI inh: 79.4µM*; PI5P4K alpha inh: -7.3; POLK inh: -21.6%; Pol eta inh: -13.9%

What do the screens show for `O=C(Nc1nc2c(F)cc(F)cc2s1)c1ccc(S(=O)(=O)N2CCc3ccccc32)cc1`?
POLI inh: inconclusive; Pol beta inh: 31.6µM*; POLK inh: -11.0%[60.1 µM]; Pol eta inh: -10.7%

Results for C#CCOCCOCCOCCNc1nc(N2CCN(C(=O)Cn3cc(CCCCN)nn3)CC2)nc(N2CCN(C(=O)Cn3cc(CCCN=C(N)N)nn3)CC2)n1 ?
WRN inhibitor: 1.0%; POLI inh: 35.5µM*; PI5P4K alpha inh: -0.4; POLK inh: inconclusive; Pol eta inh: 4.2%

How did CCc1cc(C(=O)NCC(c2ccco2)N2CCCCC2)sc1C (centres undefined) do in these assays?
WRN inhibitor: 11.2%; POLI inh: 21.7%; PI5P4K alpha inh: -8.5; POLK inh: -1.6%; Pol eta inh: -6.4%

What do the screens show for `O=S(=O)(c1ccccc1Br)N1CCN(c2nc(-c3cccs3)nc3ccccc23)CC1`?
POLI inh: -20.6%; POLK inh: 11.8%

How did COc1ccc(C#Cc2c(-c3ccc(OC)cc3)oc3ccc(-c4ccc(OC)cc4)cc23)cc1 do in these assays?
WRN inhibitor: -10.3%; POLI inh: 7.6%; PI5P4K alpha inh: 16.7; POLK inh: -13.6%; Pol eta inh: -4.0%

Results for Cn1c(=O)c2c(nc(CN3CCN(c4ccccc4F)CC3)n2Cc2ccc(F)cc2)n(C)c1=O ?
POLI inh: 19.5%; Pol beta inh: -11.4%; POLK inh: -4.0%; Pol eta inh: -23.3%

Results for COc1ccc(S(=O)(=O)N(CC(=O)O)c2ccccc2)cc1 ?
WRN inhibitor: -8.1%[57.1 µM]; POLI inh: 100µM*; Pol beta inh: 15.1%; POLK inh: -23.7%; Pol eta inh: -5.7%

How did CC(C)[C@H](NC(=O)c1ccc(Cl)cc1Cl)C(=O)OCc1nc2ccsc2c(=O)[nH]1 do in these assays?
WRN inhibitor: 1.1%; POLI inh: 39.2%; PI5P4K alpha inh: -1.4; POLK inh: -5.3%; Pol eta inh: -11.5%

How did COc1cc(C(=O)N/N=C/c2ccc3c(c2)c2ccccc2n3C)ccc1O do in these assays?
WRN inhibitor: -7.3%[11.6 µM]; POLI inh: 17.8µM*; Pol beta inh: 25.1µM*; PI5P4K alpha inh: -17.9; POLK inh: inconclusive; Pol eta inh: 15.8µM*

How did CC(C)=CCC12Oc3cc(O)ccc3C1(O)Oc1cc(O)c([C@H]3C=C(C)CC(c4ccc(O)cc4O)[C@H]3C(=O)c3ccc(O)cc3O)c(O)c1C2=O (some centres undefined) do in these assays?
WRN inhibitor: -26.5%; POLI inh: inconclusive; PI5P4K alpha inh: -91.5*; POLK inh: inconclusive; Pol eta inh: inconclusive

What do the screens show for `COc1ccccc1CNC(=O)COC(=O)c1cnccn1`?
WRN inhibitor: -9.4%; POLI inh: inconclusive; Pol beta inh: 67.5%; PI5P4K alpha inh: 3.4; POLK inh: 2.6%; Pol eta inh: -8.8%

What do the screens show for `Cc1ccc(S(=O)(=O)NN2C(=O)/C(=C/c3ccc(F)cc3)SC2=S)cc1`?
WRN inhibitor: inconclusive; POLI inh: 138.7%; Pol beta inh: 3.9%; PI5P4K alpha inh: inconclusive; POLK inh: -11.2%; Pol eta inh: inconclusive

Results for CN(C)c1ccc(C=C2SC(=S)NC2=O)cc1 ?
WRN inhibitor: inconclusive; POLI inh: inconclusive; PI5P4K alpha inh: -13.7; POLK inh: -22.1%; Pol eta inh: inconclusive

What do the screens show for `COc1cc(C2Nc3cccc4cccc(c34)N2)ccc1O`?
WRN inhibitor: -26.2%; POLI inh: 119.3%; Pol beta inh: -25.3%; PI5P4K alpha inh: -26.9; POLK inh: -16.5%; Pol eta inh: inconclusive

Compound activity deposited in PubChem BioAssay by National Center for Advancing Translational Sciences (NCATS).
